Our source for the activity change, negative = cytotoxic and Potency values is PubChem BioAssay (NCATS).

Results filed as inconclusive are left out. Values without a mark were called inactive. The source made the active and inactive calls. The call rests on the fitted dose curve; in most records, active means well fitted curve in the direction sought with a large enough effect; inconclusive means small, poorly fitted or top-dose-only effect, or another doubt; inactive means no such curve, though single readings can be large; an effect the other way counts as inactive or inconclusive. *1 amine or outer side, *2 acyl side, *3 side chain or, on linkers, in order; H or OH if unused. Where a SMILES comes first, the peptide text is derived from it. Bridges are numbered along the chain shown (N, C = ends). [ ]: non-standard residue; d: D form. The star is where a group is joined. ξ: configuration not given here. X10 = NC1=NCCC(C(N[*:1])C(=O)[*:2])N1; ΔAla(3-NHCONH2) = NC(=O)NC=C(N)C(=O)O; ξβ3hOrn = NCCCC(N)CC(=O)*; Dap = NC[CH](N)C(=O)O

The nature of assay [1]: qHTS of pediatric cancer cell lines to identify multiple opportunities for drug repurposing: Primary screen for SK-N-MC cells (AID 1347093).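 Further: series mostly up to about 46 µM; plate controls were DMSO neutral control for no effect and bortezomib for full effect.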 The essentials:
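Metabolically active cells were quantified by ATP-dependent luminescence (CellTiter-Glo, 15 min at room temperature) following 48 h treatment. Cells had been plated at 500-1,000 per well and settled for 5 h beforehand.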

A short description of assay [2]: qHTS of pediatric cancer cell lines to identify multiple opportunities for drug repurposing: Primary screen for BT-37 cells (AID 1347094). Further: potency means the concentration at half of the fitted maximal effect.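 On activity change, negative = cytotoxic: series mostly up to about 57 µM; plate controls were DMSO for no effect and bortezomib for full effect.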 The essentials: (§1)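 Readout: CellTiter-Glo luminescence, 48 h treatment. Controls DMSO (neutral) and bortezomib 2.3 µM final (positive). Potency and efficacy taken from primary-screen concentration-response curves.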
A general note: In qHTS, concentration-response curves come from the screen itself.

The nature of assay [3]: qHTS of pediatric cancer cell lines to identify multiple opportunities for drug repurposing: Primary screen for NB-EBc1 cells (AID 1347095).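 Further: plate controls were DMSO neutral control for no effect and bortezomib for full effect.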 The essentials:
as §1

Assay [4] can be described thus: qHTS of pediatric cancer cell lines to identify multiple opportunities for drug repurposing: Primary screen for U-2 OS cells (AID 1347096).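 Further: plate controls were DMSO wells for no effect and bortezomib positive control wells for full effect; nearly all actives have a fitted effect of over 50% in size.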 The method, boiled down: (§2)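 Cells (500-1,000/well) rested 5 h, then received compounds for 48 h; metabolically active cells were measured by CellTiter-Glo luminescence. Final concentrations spanned up to 46 µM (MIPE, 11-point) or 0.59 nM-46 µM (NPC, 8-point) in primary screens, 11-point in follow-ups.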

Assay [5] is described as follows: qHTS of pediatric cancer cell lines to identify multiple opportunities for drug repurposing: Primary screen for Saos-2 cells (AID 1347097). Further: on the % scale 0 is the no-effect control and ±100 the full control effect; nearly all actives have a fitted effect of over 40% in size. The method, boiled down: as §1
A short description of assay [6]: qHTS of pediatric cancer cell lines to identify multiple opportunities for drug repurposing: Primary screen for SK-N-SH cells (AID 1347098). Further: on the % scale 0 is the no-effect control and ±100 the full control effect; nearly all actives have a fitted effect of over 65% in size. The essentials: as §2
A short description of assay [7]: qHTS of pediatric cancer cell lines to identify multiple opportunities for drug repurposing: Primary screen for NB1643 cells (AID 1347099).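 Further: plate controls were DMSO neutral control for no effect and bortezomib positive control for full effect; nearly all actives have a fitted effect of over 50% in size.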 The essentials: as §1
Assay [8] can be described thus: qHTS of pediatric cancer cell lines to identify multiple opportunities for drug repurposing: Primary screen for BT-12 cells (AID 1347101).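 Further: plate controls were DMSO for no effect and bortezomib positive control for full effect; nearly all actives have a fitted effect of over 25% in size.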 The essentials: as §2
Assay [9] is described as follows: qHTS of pediatric cancer cell lines to identify multiple opportunities for drug repurposing: Primary screen for Rh18 cells (AID 1347102). Further: on the % scale 0 is the no-effect control and ±100 the full control effect; nearly all actives have a fitted effect of over 65% in size. The essentials:
as §2

Assay [10] is described as follows: qHTS of pediatric cancer cell lines to identify multiple opportunities for drug repurposing: Primary screen for LAN-5 cells (AID 1347100).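 Further: plate controls were DMSO neutral control for no effect and bortezomib positive control for full effect.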 The essentials:
as §2

Turning to `NCCCC(N)CC(=O)NCC1NC(=O)C(CO)NC(=O)C(N)CNC(=O)C(C2CCN=C(N)N2)NC(=O)C(=CNC(N)=O)NC1=O` (stereo not drawn) (H-[Dap]S[Dap](ξβ3hOrn)[ΔAla(3-NHCONH2)][X10]; lactam 1-C; configuration not given here), the activity change, negative = cytotoxic in [1] is -13.5% [at 0.597 µM]; in assay [2], 18% [at 0.745 µM]; in assay [3], 29.4% [at 0.597 µM]; in [4], 13.6% [at 0.597 µM]; in assay [5], 29.1% [at 0.597 µM]; in [6], -4.49% [at 0.741 µM]. Also, the activity change, negative = cytotoxic was 13.7% [at 0.597 µM] in [7], 5.9% [at 0.745 µM] in [8] and 6.67% [at 0.597 µM] in assay [9].
On to `O=C(Oc1ccccc1)c1cccc(C(=O)Oc2ccccc2)c1`, for which the Potency result in assay [1], in [2], in [3], in [4], in assay [5] and in assay [6] was “inactive” throughout. Besides, the Potency entry in assay [7] and in [9] was “inactive” each time.
Turning to `O=C(O)c1[nH]n(-c2ccc(S(=O)(=O)O)cc2)c(=O)c1N=Nc1ccc(S(=O)(=O)O)cc1`, the Potency result in assay [1], in assay [2], in assay [3], in assay [4], in assay [5] and in assay [6] was “inactive” each time. For the same molecule, the Potency result in [7], in assay [8] and in assay [9] was “inactive” throughout.
Take `CC1(C)O[C@@H]2C[C@H]3[C@@H]4CCC5=CC(=O)C=C[C@]5(C)[C@@]4(F)[C@@H](O)C[C@]3(C)[C@]2(C(=O)CO)O1`: the Potency entry in [1], in assay [2], in [3], in assay [4], in assay [5] and in assay [6] was “inactive” each time. For the same molecule, the Potency entry in assay [10], in assay [8] and in [9] was “inactive” in each case.
As to `C#Cc1ccc(-c2ccccc2F)cc1`, the Potency entry in assay [1], in assay [2], in [3], in [4], in assay [5] and in assay [6] was “inactive” throughout. For the same molecule, the Potency result in assay [10], in assay [8] and in assay [9] was “inactive” each time.
Turning to `CC(=O)N[C@@H](CO)C(=O)N[C@@H](CC(=O)O)C(=O)N[C@@H](CCCCN)C(=O)N1CCC[C@H]1C(=O)O` (Ac-SDKP-OH), the Potency result in assay [1], in assay [2], in assay [3], in assay [4], in assay [5] and in [6] was “inactive” throughout. For the same molecule, the Potency entry in assay [10], in assay [8] and in assay [9] was “inactive” in each case.
Regarding `CC(=O)N(CC(O)CO)c1c(I)c(C(=O)NCCO)c(I)c(C(=O)NCC(O)CO)c1I` (stereo unspecified), the Potency entry in [1], in assay [2], in [3], in [4], in assay [5] and in assay [6] was “inactive” throughout. Besides, the Potency entry in assay [7], in assay [8] and in [9] was “inactive” in each case.
As to `CN1CCC(=C2c3ccccc3CCc3cccnc32)CC1`, the Potency result in assay [1], in [2], in assay [3], in assay [4], in assay [5] and in assay [6] was “inactive” in each case. The Potency result in [7], in assay [8] and in assay [9] was “inactive” each time.
On to `COCCc1ccc(OCC2CO2)cc1` (stereo unspecified), for which the Potency entry in [1], in assay [2], in [3], in assay [4], in assay [5] and in assay [6] was “inactive” in each case. Also, the Potency result in assay [7], in assay [10] and in assay [9] was “inactive” each time.
Consider `CCOC(=O)C(=O)CCc1ccccc1`, for which the Potency result in [1], in assay [2], in assay [3], in assay [4], in assay [5] and in [6] was “inactive” in each case. Besides, the Potency entry in assay [7], in assay [10] and in [9] was “inactive” each time.
For the molecule `CCCCCOc1ccc(C2SC(=O)NC2=O)cc1OCC` (stereo unspecified), the Potency entry in assay [1], in assay [2], in assay [3], in assay [4], in assay [5] and in assay [6] was “inactive” throughout. For the same molecule, the Potency result in assay [7], in assay [10] and in assay [9] was “inactive” each time.
For `CSc1ccc(/C=C2/C(C)=C(CC(=O)O)c3cc(F)ccc32)cc1`, the Potency result in [1], in assay [2], in assay [3], in assay [4], in [5] and in assay [6] was “inactive” throughout. Besides, the Potency entry in assay [7], in assay [10] and in assay [9] was “inactive” each time.
In the case of `C[N+]1(C)CCC(OC(=O)C(O)(c2ccccc2)C2CCCC2)C1` (stereo unspecified), the Potency result in assay [1], in [2], in assay [3], in [4], in [5] and in [6] was “inactive” each time. Moreover, the Potency result in assay [7], in assay [10] and in assay [9] was “inactive” throughout.
On to `Cc1cccc(C)c1NC(=O)c1ccc(N)cc1`, for which the Potency entry in assay [1], in [2], in assay [3], in assay [4], in [5] and in assay [6] was “inactive” throughout. The Potency result in assay [10], in assay [8] and in assay [9] was “inactive” each time.
For `CNC(=O)c1cnn(-c2nc(N)c3ncn([C@@H]4O[C@H](CO)[C@@H](O)[C@H]4O)c3n2)c1`, the Potency entry in assay [1], in [2], in assay [3], in assay [4], in [5] and in [6] was “inactive” in each case. In addition, the Potency entry in [7], in assay [8] and in [9] was “inactive” each time.
For the molecule `O=C(CS(=O)Cc1ccco1)NC/C=C\COc1cc(CN2CCCCC2)ccn1` (stereo unspecified), the Potency result in assay [1], in [2], in assay [3], in assay [4], in [5] and in assay [6] was “inactive” throughout. For the same molecule, the Potency result in assay [10], in [8] and in [9] was “inactive” in each case.
For the molecule `O=C(O)C1CCC1`, the Potency result in assay [1], in assay [2], in assay [3], in assay [4], in [5] and in assay [6] was “inactive” each time. Moreover, the Potency entry in assay [7], in assay [8] and in assay [9] was “inactive” in each case.
Turning to `COc1cc(/C=C/C(N)=O)cc(OC)c1OC`, the Potency result in assay [1], in assay [3], in [4], in assay [5], in assay [6] and in [10] was “inactive” in each case. The Potency entry in assay [8] and in assay [9] was “inactive” throughout. Moreover, the Potency in assay [2] was 1 nM (active).
For `CC(C)C(=O)Nc1cccc(C2CN3CCSC3=N2)c1` (stereo unspecified), the Potency entry in assay [1], in assay [2], in [3], in assay [4], in [5] and in assay [6] was “inactive” each time. The Potency entry in [7], in [8] and in [9] was “inactive” in each case.
For `CCN1CCCC1CN` (stereo unspecified), the Potency entry in assay [1], in assay [2], in [3], in assay [4], in assay [5] and in [6] was “inactive” each time. Further, the Potency entry in assay [7], in assay [8] and in [9] was “inactive” in each case.
Consider `O=C(OCC1(COC(=O)c2cccnc2)CCCC(COC(=O)c2cccnc2)(COC(=O)c2cccnc2)C1O)c1cccnc1`, for which the Potency entry in assay [1], in [2], in [3], in [4], in assay [5] and in [6] was “inactive” throughout. Moreover, the Potency entry in assay [7], in assay [8] and in [9] was “inactive” throughout.
`Cc1cc(CCCOc2c(C)cc(-c3noc(C(F)(F)F)n3)cc2C)on1`: the Potency entry in assay [1], in assay [2], in assay [3], in assay [4], in [5] and in assay [6] was “inactive” in each case. Also, the Potency entry in [7] and in assay [9] was “inactive” throughout.
